{"source": "PubChem BioAssay (NCI)", "note": "This is part of a sample that, as a whole, favours compounds with a hit. Of some 83,000 tested, about 20% had one in any assay.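 The endpoint reported here, percent growth, reads 100 for growth as untreated, 0 for no net growth and -100 for all cells dead.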 Unmarked numbers belong to inactive results. Activity calls are given as the source filed them. Rule for the calls: active = growth percent below 10; inactive = the rest.", "data": [{"test_system": "HL-60(TB) leukemia", "test": "NCI-60 one-dose screen, 48 h (100 = growth as untreated, 0 = no growth, -100 = all killed)", "conditions": "10 µM unless noted", "values": [{"smiles": "O=c1c(-c2ccc3c(c2)OCO3)coc2c(CO)c(O)ccc12", "growth": "-46.9% (active)"}, {"smiles": "CN1CC=C(c2cc(NC(=O)Nc3ccc(Oc4ccnc(NC(=O)C5CC5)c4)c(F)c3)cc(C(F)(F)F)c2)CC1", "growth": "-18.3% (active)"}, {"smiles": "CNC(=S)NNC(=O)C1CC1", "growth": "73.3%"}, {"smiles": "COc1ccc2nc3cc(Cl)ccc3c(NCCCNCCO)c2c1", "growth": "-14.3% (active)"}, {"smiles": "COc1ccc(-c2cc(-c3cccnc3)nc3sc4c(=O)[nH]c(-c5ccc(Cl)cc5)nc4c23)cc1OC", "growth": "90.3%"}, {"smiles": "CC1=C(CCCOC(=O)NCCCl)C2=C(C)C3(CC3)[C@@](C)(O)C(=O)C2=C1", "growth": "44.7%"}, {"smiles": "CN(C)S(=O)(=O)c1cccc(-c2nc3sc4c(c3c(=O)[nH]2)CCCC4)c1", "growth": "22.3%"}, {"smiles": "O=[N+]([O-])c1ccc(N2CCN=N2)cc1", "growth": "84.4%"}, {"smiles": "COc1ccc(C2CC(c3ccc4c(c3)OCO4)=NN2C=O)cc1", "note": "(stereo not given)", "growth": "106%"}, {"smiles": "CN1CCN(/C=C2\\CC(C(=O)NCc3ccc(Cl)cc3Cl)NC2=O)CC1", "note": "(stereo not given)", "growth": "103%"}, {"smiles": "CCCCC1CCc2cccc3c(SCC(=O)N(C)c4ccc(Cl)cc4)cc[n+]1c23", "note": "(stereo not given)", "growth": "91.4%"}, {"smiles": "O=C(CN1C=NC2C(N3CCOCC3)=NC=NC21)c1ccc(Br)cc1", "note": "(stereo not given)", "growth": "102%"}, {"smiles": "COC(=O)[C@H](CSC)N(C)C(=O)[C@@H]1CSSC[C@@H](NC(=O)c2nc3ccccc3cc2O)C(=O)NCC(=O)N1C", "growth": "0.567% (active)"}, {"smiles": "CCN(CC)CCCN1C(=O)c2c(c(C)c3c(oc4cc(OC)ccc43)c2C)C1=O", "growth": "95%"}, {"smiles": "O=C(c1c[nH]c2ccccc12)c1n[nH]c(=S)n1-c1cccc(Br)c1", "growth": "88.8%"}, {"smiles": "COc1ccc(C(=O)COc2cccc(/C=C3\\COc4ccc5ccccc5c4C3=O)c2)cc1", "growth": "72.1%"}, {"smiles": "CC(C)=CCC[C@@H](C)[C@H]1CC[C@@]2(C)C3=C(CC[C@]12C)[C@@]1(C)CC[C@H](O)C(C)(C)[C@@H]1CC3", "growth": "105%"}, {"smiles": "O=C(Nc1ccccc1OC(=O)c1ccccc1)c1ccccc1", "growth": "0.315% (active)"}, {"smiles": "C[n+]1ccccc1/C=C/c1ccc2cccc(O)c2n1", "growth": "79.2%"}, {"smiles": "O=C1/C(=C/c2ccccc2)CN(C(=O)C(Cl)Cl)C/C1=C\\c1ccccc1", "growth": "-15.3% (active)"}, {"smiles": "COc1ccc(-c2cc3c(C)nc(N)nc3n(C3CCC(OCCO)CC3)c2=O)cn1", "note": "(stereo not given)", "growth": "28.4%"}, {"smiles": "CCCCN1C(=O)/C(=c2\\sc3n(c2=O)NC2C(N=3)N(CC)C(=O)N2CC)c2ccccc21", "note": "(stereo not given)", "growth": "21.3%"}, {"smiles": "CCOC(=O)c1ccc2c(c1)nc(-c1ccccc1)n2C1CCCCC1", "growth": "63.1%"}, {"smiles": "COC(=O)c1c(C(=O)OC)c2ccc3c4ncccc4ccc3n2c1C(=O)c1ccc(C)cc1", "growth": "91.8%"}, {"smiles": "Cn1c2ccccc2c2c3[nH]c(=O)[nH]c(=O)c3c3c4ccccc4n(C)c3c21", "growth": "48.9%"}, {"smiles": "Fc1ccc(Nc2ccc3cc(OCCCN4CCOCC4)ccc3n2)cc1F", "growth": "75.4%"}, {"smiles": "Cc1cc(N=C2C=CC(=[N+](C)C)C=C2)c(N)cc1N", "growth": "122%"}, {"smiles": "COc1cccc(/C=N/C(=S)NC2(C)C3CCC(C3)C2(C)C)c1O", "note": "(stereo not given)", "growth": "75.5%"}, {"smiles": "COc1cccc(N=Nc2cccc(OC)c2)c1", "growth": "66.9%"}, {"smiles": "COc1cc2c(Oc3ccc4[nH]c(C)cc4c3F)ncnc2cc1OCCCN1CCCC1", "growth": "102%"}, {"smiles": "COc1ccc2c(c1)NC(=O)CN2c1nc(C)nc2ccccc12", "growth": "-6.18% (active)"}, {"smiles": "Oc1ccccc1\\C=N/N=C/C=C/c1ccccc1", "growth": "38.5%"}, {"smiles": "CCSc1ccc([C@@H]2[C@@H](N)C(=O)N2c2cc(OC)c(OC)c(OC)c2)cc1", "growth": "-40.5% (active)"}, {"smiles": "COC(=O)[C@]12CC[C@@H](C)[C@H](C)[C@@H]1C1=CC[C@@H]3[C@@]4(C)CC(=O)[C@H](O)[C@@]5(C)COC(=C45)C[C@@]3(C)[C@]1(C)CC2", "growth": "-37.5% (active)"}, {"smiles": "Cc1cccc(-c2nc(Nc3ccc4ncsc4c3)c3ccccc3n2)n1", "growth": "62.5%"}, {"smiles": "c1ccc(CNCCNCc2ccccc2)cc1", "growth": "105%"}, {"smiles": "Oc1ccc(C(c2ccc(O)cc2)C(Cl)(Cl)Cl)cc1", "growth": "68.1%"}, {"smiles": "CCN(CC)CCN1C(=O)c2c(c(C)c3c(oc4cc(O)ccc43)c2C)C1=O", "growth": "-50.6% (active)"}, {"smiles": "COC(=O)C(C(=O)OC)C(Br)C(Br)C(Br)c1ccccc1", "note": "(stereo not given)", "growth": "20.9%"}, {"smiles": "Cn1c(=O)c2c(nc(Br)n2CC(=O)Nc2ccc(F)cc2)n(C)c1=O", "growth": "95.3%"}]}]}
